Bioassay records deposited in PubChem BioAssay by several laboratories.
Most compounds without a hit are left out; they make up all but 13% or so of the library.
CHOP inh – CHOP inhibition in unfolded protein response; CHO-K1 CHOP-promoter luciferase, tunicamycin-induced, 15-18 h; AID 2732; hit rate 3.8% among 220,000; inhibition, % at 10 µM;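 active = compounds that reduced the stress-induced luciferase reporter signal by more than about 70% of percent inhibition, limit read from the data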;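 also: 0% = tunicamycin plus vehicle and 100% = wells without tunicamycin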
WT yeast gro inh – growth inhibition of WT yeast, mitochondrial fusion screen; hit rate 2.1% among 190,000; inhibition, % at 10 µM; mitochondrial fusion phenotypic screen, WT strain; in the data active = inhibition above about 58%; tested in S. cerevisiae
Lmaj promast – Leishmania major promastigote growth inhibition; Leishmania major promastigotes, resazurin fluorescence viability; inhibition, % at 10 µM; hit rate 9% among 200,000; AID 1063; in the data active = inhibition above about 50%;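 also: promastigotes grown with compound for 44 hours at 28 °C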
RAM network inh – inhibitors of the yeast RAM network; hit rate 1.8% among 190,000; inhibition, % at 50 µM; S. cerevisiae dse1pr::URA3 reporter, 5-FOA growth OD615, 2 d; analog-sensitive cbk1-as2 kinase mutant strain; AID 868;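 active = inhibition above a set limit, 3 SD over mean compound inhibition, cut at about 8.4% in these data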;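 also: 0% = DMSO-only wells with no growth and 100% = 10 µM 1-NA-PP1 full growth; inhibition rescues growth on 5-FOA so higher OD means more RAM inhibition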
* = called active by the depositor; . = not tested or not shown.

SMILES | CHOP inh | WT yeast gro inh | Lmaj promast | RAM network inh
O=C(NCC1CCCO1)C(c1ccncc1)N(Cc1cccs1)C(=O)CN1C(=O)c2ccccc2S1(=O)=O (configuration not stated) | -1 | -6 | -9 | 2
O=S(=O)(c1ccccc1)c1nc(NCc2cccnc2)sc1Cl | 15 | 5 | -3 | 2
CCOC(=O)C1(CC2CCCCO2)CCN(Cc2ccc(OC)cc2F)CC1 (configuration not stated) | 10 | 2 | 7 | 0
COc1ccc2nc(N3C(=O)/C(=C/c4ccc(Cl)cc4)NC3=S)sc2c1 | 53 | -7 | 60* | 5
COc1cccc(OCCNC(=O)Nc2cc(F)c(F)cc2Cl)c1 | 19 | 2 | -6 | 2
Cc1ccc(OCC(=O)N/N=C\c2cn(Cc3ccccc3)c3ccccc23)cc1C | 64 | -9 | 5 | 0
CCOC(=O)c1ccc(COC(=O)CNS(=O)(=O)c2ccccc2)cc1 | 15 | -10 | -5 | 0
COc1ccc(CN2CCC(CO)(CCOc3ccccc3)CC2)cc1C | 32 | 15 | 85* | 1
Cc1ccc(CN=C(Nc2ccccc2)NC2CCCCC2)cc1 | 10 | -7 | 60* | 2
CN1CCN(C(=O)c2cc3nc(-c4ccccc4)cc(-c4ccccc4)n3n2)CC1 | 13 | 11 | 95* | 0
CCOC(=O)c1sc(NC(=O)/C=C/c2cnn(C)c2C)c(C(=O)OC(C)C)c1C | 55 | 59* | 0 | 2
CN(Cc1cccs1)CC(O)COCc1ccco1 (configuration not stated) | 13 | -10 | -1 | 0
C/C(CC(=O)Nc1cccnc1)=N\NC(=O)C(C)Oc1ccc(Cl)cc1Cl (configuration not stated) | 16 | . | . | .
O=C(CSc1nnc(NC2CCCCC2)s1)Nc1ccc2c(c1)C(=O)c1ccccc1C2=O | 34 | 25 | 36 | 2
N#C/C(=C\c1ccc(Cl)cc1)c1nc2ncccc2[nH]1 | -48 | 45 | 79* | 0
O=C(CSc1nc2ccccc2c(=O)n1-c1ccccc1)N/N=C/C=C/c1ccccc1[N+](=O)[O-] | 16 | 5 | 43 | 4
O=C(/C=C1\NCC2c3ccccc3CCN2C1=O)c1ccccc1 (configuration not stated) | 20 | 13 | -2 | -1
O=C(NC(=S)Nc1ncc(Br)cc1Br)c1cncc(Br)c1 | -7 | 3 | -10 | 3
CC1(C)CC(=O)C(C2C3=C(CC(C)(C)CC3=O)Oc3ccc4ccccc4c32)C(=O)C1 (configuration not stated) | 77* | 21 | 2 | 1
O=C(Nc1cccc2ncccc12)c1ccc(OCc2ccccc2)cc1 | 23 | -3 | -8 | 1
COc1c(OC(C)=O)ccc(/C=N\NC(=O)c2ccc(Br)cc2)c1[N+](=O)[O-] | 50 | 7 | 4 | 3
C=C(C)COc1ccc(-c2[nH]ncc2Oc2ccc(OC)cc2)c(O)c1 | -13 | . | . | .
CCS(=O)(=O)NCCNc1ccc([N+](=O)[O-])cc1 | -22 | -1 | -3 | 0
O=C1C(Cl)=C(Nc2ccc(O)cc2)C(=O)c2ccccc21 | 31 | . | . | .
O=[N+]([O-])c1ccc(OCc2cccc(COc3ccc([N+](=O)[O-])cc3)n2)cc1 | 83* | 8 | -6 | 5
SMILES | CHOP inh | WT yeast gro inh | Lmaj promast | RAM network inh
S=C(NCc1cccnc1)Nc1ccc(Oc2ccc(Cl)cc2)cc1 | 11 | . | . | .
CC(=O)Nc1ncc(Cc2cc(Cl)ccc2Cl)s1 | -15 | 76* | 20 | 1
Cc1ccccc1COC(=O)c1nn(-c2ccccc2)nc1N | 61 | 62* | 12 | 9.4*
Cc1ccc(NC(=S)N(Cc2cccs2)Cc2cc3cc(C)ccc3[nH]c2=O)cc1 | -1 | 14 | 79* | 6
COc1cc(OC)cc(C(=O)N[C@H](C(=O)Nc2nc(-c3ccc(F)c(F)c3)cs2)C(C)C)c1 | 42 | -10 | 6 | 3
O=C(CSc1nnc(NC(=O)c2ccco2)s1)Nc1ccc2c(c1)OCCO2 | -25 | 3 | -11 | 5
Cc1nn(-c2ccccc2)c(N2CCCC2)c1/C=N/NC(=O)c1ccccc1O | 15 | 7 | 6 | 1
CCOc1cccc(CN2CCCC(CCC(=O)NCc3ccccc3F)C2)c1O (configuration not stated) | 13 | 6 | 56* | 1
O=C(NCc1cccnc1)/C(=C/c1ccc(-c2cccc(Cl)c2)o1)S(=O)(=O)c1ccccc1 | 94* | -17 | 100* | 2
Cc1cc(O)c(C=Nc2cccc(Cl)c2)c(=O)o1 | 16 | 11 | -10 | -1
CC(=O)Nc1ccc(C(=O)CSc2cc(C)c3cccc(C)c3n2)cc1 | 35 | -13 | 51* | 5
CC1CCN(C(=O)CSc2ccc(-c3cccc([N+](=O)[O-])c3)nn2)CC1 | 4 | -1 | 13 | 2
CCOP(=O)(OCC)c1nc(-c2cccc3ccccc23)oc1N1CCCCC1 | 5 | 53 | 36 | -1
CC(=N)c1c(O)c2ccccc2oc1=O | -31 | . | . | .
Cc1cc(C)cc(NC(=S)N2CCC(N(C)CC3CCCO3)CC2)c1 (configuration not stated) | 10 | 9 | 67* | 1
CSc1nnc(CSc2cc(C)nc(N(C)C)n2)o1 | -37 | 1 | 0 | -1
Cc1ccc(-n2nnnc2SCc2nnc(-c3ccccc3Br)o2)cc1 | 25 | 22 | 1 | 10*
O=C(CCSc1ccccc1)Nc1nnc(-c2ccccc2)o1 | -13 | -2 | -3 | 3
CCOC(=O)Nc1sc(C)nc1-c1ccccc1 | 19 | -7 | 0 | -1
COc1cccc(NC(=O)N(Cc2ccco2)C(C)c2cccs2)c1 (configuration not stated) | 40 | -18 | 61* | 0
CCOC(=O)C1(CCc2ccccc2)CCN(Cc2cccc3nccnc23)CC1 | 61 | 8 | 20 | 0
COc1ccc(S(=O)(=O)N2CCN(C3Cc4ccccc4C3)CC2)cc1 | 9 | -2 | 97* | -1
Cc1cccc(-c2cc(C(=O)Nc3ccc4c(c3)OCCO4)c3ccccc3n2)c1 | 35 | -3 | 23 | 4
O=C(CCCc1ccccc1)N1CCc2ccccc21 | 43 | -6 | -5 | 1
CCCc1ccc(C(=O)Cn2nc(C(=O)O)c3ccccc3c2=O)cc1 | 86* | 4 | -7 | 3
SMILES | CHOP inh | WT yeast gro inh | Lmaj promast | RAM network inh
CCc1nc(NC(=O)NS(=O)(=O)c2ccccc2C(=O)OC)nc(OC)n1 | -3 | 5 | -6 | 0
CCN(CC)C(=O)C1CCCN(Cc2ccc(F)c(F)c2)C1 (configuration not stated) | 86* | -6 | -5 | 1
CSCC[C@H](NC(=O)OC(C)(C)C)c1nnc(SCC(=O)Nc2c(C)cccc2C)o1 | 16 | 27 | -3 | 0
CC1=NN(c2ccccc2)C(=O)/C1=C/C=C/c1ccccc1 | 7 | 8 | 100* | 7
CCN1CCN(C(=S)c2ccc(Br)cc2)CC1 | 1 | -21 | 85* | 0
Clc1ccc(C(c2nnnn2C2CCCC2)N2CCN(Cc3ccncc3)CC2)cc1 (configuration not stated) | 10 | 8 | 88* | 1
CC(=O)c1cccc(NC(=O)C=C(C)C)c1 | 27 | 12 | 98* | 1
Cc1ccc(-c2cn(-c3ccccc3)c(SCC(=O)NC3CCS(=O)(=O)C3)n2)cc1C (configuration not stated) | 6 | -19 | 86* | 0
CCOC(=O)c1c(NC(=O)c2ccco2)sc2c1CCCCC2 | 56 | 9 | 7 | 5
CC(=O)N(C)c1ccc(NC(=O)Nc2ccc(C)c(C)c2)cc1 | 29 | 1 | 15 | 1
COc1ccc(NC(=O)CCC(=O)OC(C(=O)c2ccccc2)c2ccccc2)cc1 (configuration not stated) | 0 | 8 | -4 | 3
